According to ChEMBL document CHEMBL4513216, “Probing the Open Global Health Chemical Diversity Library for Multistage-Active Starting Points for Next-Generation Antimalarials” (ACS Infect Dis, 2020):
Hit rate of the full screen: of about 68,000 compounds, about 2,700 (4%) showed an effect of 50% or more. The sample holds strong results, similar compounds and a random draw of the others, so the mix is not that of the screen.

The compounds below were run on Plasmodium berghei (assay: Screen against P. berghei liver stage (PbLuc), transformed with Luciferase, at 2uM). Details: tested at 2 uM.
Assay type: functional, HepG2

| SMILES | INHIBITION |
| --- | --- |
| Cc1oc(C(=O)O)cc1S(=O)(=O)Nc1ccc(Cl)c(Cl)c1 | 16.79% |
| CN1CCN(CCCNC(=O)CCc2nc3cc(Br)cnc3[nH]2)CC1 | 12.87% |
| COCCOC(=O)N1C[C@@H]2CC[C@H]1CN(C1Cc3ccccc3C1)C2 | -31.79% |
| CCOCCN1CCO[C@H]2[C@H](OCc3ccccn3)CC[C@@H]21 | 55.07% |
| CC(C)c1ccc(CN2CCN(C(=O)c3cc(C4CC4)[nH]n3)CC2)cc1 | 38.87% |
| Cc1ccnc(C2CCN(C(=O)c3cnn(C)c3)CC2)n1 | 11.74% |
| COCCNC(=O)N1CCN(C(=O)Cc2ccccc2F)CC1 | 1.06% |
| CC(C)(C)C(=O)N1CCCC1c1nc(O)cc(-c2ccccn2)n1 (centres undefined) | -10.16% |
| CC(=O)N1CCC2(CC1)CN(C(=O)c1ccc3c(c1)OCCO3)C2 | 41.38% |
| O=C(CC1C=CCC1)N1CCc2ncnc(NCc3ccon3)c2CC1 (centres undefined) | 42.26% |
| Cc1cc(CN2CCCC2c2c(C)nn(C)c2Cl)on1 (centres undefined) | -50.23% |
| Cc1cnn(C2CCCN(C(=O)c3cn(-c4ccccc4)nc3C)C2)c1 (centres undefined) | 86.75% |
| CNC(=O)CC1CCN(C(=O)NCc2coc3ccccc23)CC1 | 53.81% |
| Cc1ccc(N2CCCC(N(C)Cc3cc(C)no3)C2)nn1 (centres undefined) | 75.47% |
| O=C1NC2(CCN(Cc3cccs3)CC2)CC1c1ccncc1 (centres undefined) | -13.79% |
| COc1cccc(S(=O)(=O)NC(=O)CCC2CCCC2)c1 | 37.68% |
| c1nc(N2CCCC(Cn3cncn3)C2)c2sccc2n1 (centres undefined) | 68.24% |
| CCc1nc(CN(C)C2CCN(CCS(C)(=O)=O)C2)no1 (centres undefined) | 50.72% |
| Cc1nc(C)n(C2CCCN(C(=O)c3cncnc3C)C2)n1 (centres undefined) | 62.82% |
| CCN1CCC2(COCc3c(C)nc(N(C)C)nc32)C1 (centres undefined) | 25.31% |
| CCc1nc(CN2CCCN(C(=O)COCC3CC3)CC2)cs1 | 3.9% |
| CCC1CN(C)c2ccccc2CN1C(=O)c1c[nH]c(=O)cc1C (centres undefined) | 42.8% |
| CCS(=O)(=O)N1CCC(c2nnc(CN3CCOCC3)n2C)CC1 | 37.3% |
| COC(=O)c1sccc1NC(=O)C1CCCN1C(=O)c1ccco1 (centres undefined) | -16.52% |
| CCN(CC1CCCO1)C(=O)Nc1cc(OC)c(OC)cc1C (centres undefined) | -19.76% |
| COC(=O)c1ccc(S(=O)(=O)N2CCCn3ncnc32)s1 | 59.68% |

| SMILES | INHIBITION |
| --- | --- |
| Cn1cc(C(=O)N2CC[C@@H]3[C@@H]2CCN3Cc2ccncc2)cn1 | 70.31% |
| Cc1oc(-c2nc(C#N)c(NC(C)(C)C)o2)cc1S(=O)(=O)N1CCCC1 | 58.42% |
| CN1C[C@H]2CC[C@@H](CC1=O)N2C(=O)c1ccc(-c2ccccc2)[nH]c1=O | -40.36% |
| CN1CCc2[nH]cnc2C12CCN(Cc1ccc(S(C)(=O)=O)cc1)CC2 | 18.54% |
| CN(C)c1nccc(-c2cnc(N(C)C)[nH]c2=O)n1 | 51.32% |
| Cn1c(C2CC2)nc2c1CCN(Cc1nc3ccccc3s1)C2 | 14.59% |
| N#Cc1ccc(CNCC2CCN(CCO)CC2)cc1 | 1.07% |
| O=C(NCCCN1CCCCC1)c1ccc(-n2ccc3ccccc32)s1 | 13.64% |
| CCN(C)c1ncnc2c1CCN(CC1CCOC1)CC2 (centres undefined) | 26.76% |
| CCCc1n[nH]c(C2CN(C(=O)c3cc(F)ccc3OC)CCO2)n1 (centres undefined) | -29.94% |
| Cc1noc([C@H]2CC[C@@H]3[C@@H](CCN3S(=O)(=O)C3CC3)O2)n1 | 1.83% |
| COc1cccc(CN(C)Cc2[nH]c3ccccc3c2C)c1O | 33.32% |
| CCS(=O)(=O)c1cccc(C(=O)Nc2cccc3c2C(=O)N(C)C3=O)c1 | 13.01% |
| Cc1cc(NCc2cc3n(n2)CCCN(S(C)(=O)=O)C3)ncn1 | -14.84% |
| COCC(C)NC(=O)CCCn1cnc2ccccc2c1=O (centres undefined) | 51.36% |
| CC(Cn1cccn1)NCCCc1nc(-c2cccs2)no1 (centres undefined) | 21.39% |
| Cc1cccc(N2CC[C@@H]3CN(Cc4csc(C)n4)CCO[C@@H]3C2)n1 | 25.87% |
| COCCN1CCC(c2cncc(-c3cccc(Cl)c3)n2)CC1 | 32.39% |
| O=C(c1cccc(=O)[nH]1)N(Cc1ccsc1)CC1CCCO1 (centres undefined) | -2.31% |
| COCC(NC(=O)c1ccoc1C)c1cccc(C(F)(F)F)c1 (centres undefined) | 74.22% |
| CCOC(=O)N1CCC(C(=O)Nc2nnc(C(F)(F)F)[nH]2)CC1 | -22.24% |
| COCCN1CCC2(CCC1=O)CN(c1ccnc(SC)n1)CCN2C (centres undefined) | 1.85% |
| C=C(C)CNC1CCCN(Cc2noc(C3CC3)n2)C1 (centres undefined) | -36.58% |
| Fc1ccc(CN2CCC(c3n[nH]c4ncccc34)CC2)cc1F | 19.51% |
| COc1ncnc(N(C)C)c1NC(=O)Cc1c[nH]c2ccc(F)cc12 | 62.92% |
| CCCc1noc(CCC(=O)N2CCN(C)CC2c2ccccc2)n1 (centres undefined) | 35.56% |

| SMILES | INHIBITION |
| --- | --- |
| COc1ccc(Cl)cc1-n1nc(C2CCCC2)nc1Cn1cnnn1 | 31.51% |
| O=C(c1cccnc1O)N(Cc1ccsc1)CC1CCCO1 (centres undefined) | -85.83% |
| O=S(=O)(Cc1ccccc1F)NCCCN1CCCCC1 | 21.18% |
| CN(Cc1cccc(OCCO)c1)Cc1cccc2ncccc12 | 37.5% |
| CCOc1ccc(S(=O)(=O)NCCCc2ccc(N(C)C)cc2)cc1F | 51.71% |
| O=c1c2cn[nH]c2nc(SCCN2CCCC2)n1-c1ccccc1 | -15.12% |
| Cc1ccc(-c2nc(CN3CCC(C(=O)N(C)C)CC3)cs2)o1 | 27.91% |
| CC(C)CNC(=O)CNc1c(NCc2ccco2)c(=O)c1=O | 10.93% |
| CCN1CC[C@@]2(C(=O)N3CCOCC3)CCN(C(=O)NC)CC[C@@H]12 | 19.42% |
| CCn1cc(NC(=O)NCC(C)O)cn1 (centres undefined) | 62.13% |
| Cc1ccc(C)c(CC(=O)NC2CCS(=O)(=O)CC2)c1 | 29.13% |
| CCc1nc(CN2CCCC(NCc3cc(C)no3)C2)no1 (centres undefined) | -2.1% |
| CCCN1CCN(Cc2nccn2CC)C(C)C1 (centres undefined) | 16.97% |
| Cc1csc(CN(CC2CCCO2)C(=O)c2cccnc2C)n1 (centres undefined) | -5.92% |
| COc1cccc(-c2noc(-c3ccc(NCC4CC4)nc3)n2)c1OC | -57.64% |
| CCn1cc(CNc2ccc(F)c(F)c2)cn1 | -11.55% |
| O=C(NCCn1ccnc1)N1CCN(c2nccs2)CC1 | -16.42% |
| Cc1n[nH]c2c1C(c1ccncc1)SCC(=O)N2 (centres undefined) | 19.08% |
| CN(C(=O)c1ccco1)C1CCC(NC(=O)OC(C)(C)C)CC1 (centres undefined) | 38.67% |
| O=C(O)c1csc(NCCc2ccccc2)n1 | 55.05% |
| Cc1ccc(NC2CCN(C(=O)CN(C)C3CC3)CC2)nn1 | 21.31% |
| CSCCc1ccc(NC(=O)NC(C)Cn2cncn2)cc1 (centres undefined) | 60.34% |
| CCC1CN(C(=O)COc2ccc(C(=O)NC3CC3)cc2)CCO1 (centres undefined) | 32.93% |
| Cc1ccc(CN2CCOC3(CCN(C(=O)N4CCCC4)CC3)C2)cc1 | 33.35% |
| Cc1n[nH]cc1CNC(=O)CCCc1cccs1 | 20.86% |
| CN(Cc1cccnc1)CC1CNCc2nccn2C1 (centres undefined) | 37.65% |

| SMILES | INHIBITION |
| --- | --- |
| NC(=O)N1CCCC1COC(=O)c1cc(F)ccc1F (centres undefined) | 61.91% |
| O=C(CCC(=O)N1CCCC1c1ccsc1)N1CCOCC1 (centres undefined) | -26.92% |
| CN(Cc1cc(C2CC2)on1)C(=O)CN1C(=O)OC(C)(C)C1=O | 37.41% |
| Cc1noc2nc(C3CCN(Cc4ccncc4)CC3)cc(C(F)F)c12 | 17.51% |
| CC(C)N1CCCC(Cc2nccnc2Cl)C1 (centres undefined) | -47.18% |
| CO[C@H]1CCN(Cc2cccs2)[C@@H]2CN(Cc3ccncc3)C[C@H]12 | -4.92% |
| CCOCCN1CCn2c(C)nnc2C1 | 58.53% |
| CCCn1nc2c(cc1=O)CN(Cc1cc(C)on1)CC2 | -1.79% |
| Cc1n[nH]c(C2CN(Cc3nnc(C4CC4)n3C)CCO2)n1 (centres undefined) | -82.49% |
| COc1cccc(OCCc2nc3c(cc2C(N)=O)CCC3)c1 | 23.18% |
| O=C(NCc1cc(C2CC2)n(C2CCCC2)n1)C1CC1 | 14.47% |
| O=C(NCC1CC1)C1CN(C(=O)Nc2ccccc2)CC12CCOCC2 (centres undefined) | -48.3% |
| CCOCCN1CCC(C(=O)c2cc(F)ccc2F)CC1 | 43% |
| CCOCC1CN(Cc2cnn(C)c2)Cc2nn(CC3CC3)cc21 (centres undefined) | -50.35% |
| Cc1cccc(CN2CCc3[nH]nc(C(=O)N(C)C)c3C2)n1 | -25.31% |
| Cc1noc(C)c1C(=O)N1CC[C@H]2C[C@@H](c3ccncn3)O[C@@H]2C1 | 1.42% |
| CCCS(=O)(=O)NC(=O)c1ccc(Br)o1 | 56.8% |
| N#Cc1cc(F)ccc1Cn1cncn1 | -14.79% |
| O=C(c1cccc(-n2cccn2)c1)N1CCOC(CCO)C1 (centres undefined) | 62.51% |
| c1ccc2c(c1)C(NC1CCCC1)CC21CCNCC1 (centres undefined) | 53.81% |
| CCCN1CCN(c2nc(N)nc3c2nc(C)n3C)CC1 | 9.85% |
| CC(C)(CN1CCC(Cc2cccc(C(=O)O)c2)C1)N1CCOCC1 (centres undefined) | -32.96% |
| O=C(CC1CC1)N[C@@H]1CN(Cc2ccoc2)C[C@@H]2CCCO[C@@H]21 | 35.89% |
| Cc1noc(CNc2ccc(C(=O)N3CCCC(C)C3)cc2C)n1 (centres undefined) | 31.57% |
| Cn1c2ccccc2c2ncn(CCCN3CCOCC3)c(=O)c21 | 23.65% |
| O=C(C[C@@H]1COC[C@H]2CN(C(=O)c3cccnc3)C[C@@H]12)N1CCOCC1 | 22.89% |
